For assay [1], the system named is MDA-MB-231. Nature of the assay: cell viability relative to vehicle unstimulated control (fraction); higher = more viable cells. Conditions: pre-treatment time: 18 h then 24 h IFNg/TNF.
Assay [2] deals with MDA-MB-231. Description: kynurenine production, fold change vs DMSO IFNg/TNF control; higher = more kynurenine produced (less inhibition). Conditions: pre-treatment time: 18 h then 24 h IFNg/TNF. An outline of the steps:
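MDA-MB-231 cells (7 × 10^4/well, 96-well plates, seeded 24 h earlier) were pre-treated 18 h with each natural product in 0.1% DMSO, then stimulated 24 h with IFNγ (1 U/ml) and TNF (6.25 ng/ml) at 37°C. Supernatant kynurenine was read at 492 nm after trichloroacetic acid and p-dimethylaminobenzaldehyde treatment, against 0–100 μM standards. Kynurenine production is the fold change over cytokine-stimulated vehicle wells on the same plate, averaged over duplicate plates in the first screening round.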

± gives the standard deviation of the averaged measurements.
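Wherever cell viability relative to vehicle unstimulated control is given: viability of the cells left after supernatant collection, read with Deep Blue dye added for 4 h, as absorbance at 570 nm minus 600 nm.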

As for `CC1CCC(C(C)C)C(O)C1` (single isomer, unassigned; (-)) [(-)-Menthol] (compound dose: 10 uM), in the assay on MDA-MB-231 [1], the cell viability is 0.899 ± 0.076. In the assay with MDA-MB-231 [2], the kynurenine production came to 0.988 ± 0.27.

For the compound `C[C@H]1COC2=C1C(=O)C(=O)c1c2ccc2c1CCCC2(C)C` [Cryptotanshinone] (compound dose: 10 uM), in the assay with MDA-MB-231 [1], the cell viability stood at 0.885 ± 0.048. Also, in the assay with MDA-MB-231 [2], the kynurenine production is 0.3818 ± 0.0038.

Regarding `COC(=O)[C@]12OC[C@]34[C@H]([C@@H](O)[C@@H]1O)[C@@]1(C)CC(=O)C(O)=C(C)[C@@H]1C[C@H]3OC(=O)[C@H](OC(=O)C=C(C)C)[C@@H]24` [Brusatol] (compound dose: 10 uM), the cell viability in the assay on MDA-MB-231 [1] was 0.432 ± 0.034. In addition, in the assay on MDA-MB-231 [2], the kynurenine production amounted to 0.1176 ± 0.00049.

As for `C[C@H]1O[C@@H](Oc2ccc(COC(=O)CC(O)(CC(=O)OCc3ccc(O[C@@H]4O[C@H](CO)[C@@H](O)[C@H](O)[C@H]4O)cc3)C(=O)Oc3ccc(O[C@H]4O[C@H](CO)[C@@H](O)[C@H](O)[C@H]4O)cc3)cc2)[C@H](O)[C@@H](O)[C@@H]1O` (some centres undefined) [Parishin] (compound dose: 10 uM), in the assay on MDA-MB-231 [1], the cell viability is 0.985 ± 0.054. In addition, the kynurenine production with MDA-MB-231 [2] came out at 0.792 ± 0.13.

For the compound `C=C(C)C(=O)O[C@H]1CC2=C[C@@H](C/C(C)=C/[C@H]3OC(=O)C(=C)[C@H]13)OC2=O` [Deoxyelephantopin] (compound dose: 10 uM), the cell viability with MDA-MB-231 [1] was determined as 0.768 ± 0.041. In addition, the kynurenine production with MDA-MB-231 [2] was 0.117 ± 0.06.

On to `O=C(O)/C=C/c1ccccc1` [Trans-cinnamic acid] (compound dose: 10 uM), for which the cell viability with MDA-MB-231 [1] was determined as 1.02 ± 0.019. The kynurenine production in the assay with MDA-MB-231 [2] came to 0.882 ± 0.022.

For `C=C(C)[C@@H]1CC[C@]2(C(=O)O)CC[C@]3(C)[C@H](CC[C@@H]4[C@@]5(C)CCC(=O)C(C)(C)[C@@H]5CC[C@]43C)[C@@H]12` [Betulonic acid] (compound dose: 10 uM), the cell viability in the assay with MDA-MB-231 [1] was 0.836 ± 0.033. In the assay with MDA-MB-231 [2], the kynurenine production was found to be 0.785 ± 0.074.

On to `C=C1C(=O)O[C@H]2[C@H]1CCC(C)=C1CC[C@@](C)(O)[C@@H]12` [Micheliolide] (compound dose: 10 uM), for which the cell viability in the assay with MDA-MB-231 [1] was found to be 0.904 ± 0.063. The kynurenine production in the assay with MDA-MB-231 [2] worked out at 0.591 ± 0.11.

In the case of `C=C(C)[C@@H]1CC[C@@H](C)[C@@H]2CCC(C)=C[C@@H]21` [Amorpha-4,11-diene] (compound dose: 10 uM), in the assay with MDA-MB-231 [1], the cell viability was 1.01 ± 0.06. In the assay on MDA-MB-231 [2], the kynurenine production came out at 0.961 ± 0.19.

Consider `COc1cc(C(C)=O)cc(OC)c1O` [Acetosyringone] (compound dose: 10 uM), for which the cell viability with MDA-MB-231 [1] was 1.05 ± 0.032. The kynurenine production in the assay with MDA-MB-231 [2] came to 0.885 ± 0.087.

In the case of `CC(C)=CCC[C@H](C)CC=O` [(S)-(-)-Citronellal] (compound dose: 10 uM), the cell viability in the assay on MDA-MB-231 [1] is 1.04 ± 0.05. Further, the kynurenine production with MDA-MB-231 [2] was found to be 1.14 ± 0.18.

For `C[C@H](CC[C@@H](O[C@@H]1O[C@H](CO)[C@@H](O)[C@H](O)[C@H]1O)C(C)(C)O)[C@H]1CC[C@@]2(C)[C@@H]3CC=C4[C@@H](CC[C@H](O[C@@H]5O[C@H](CO)[C@@H](O)[C@H](O)[C@H]5O)C4(C)C)[C@]3(C)[C@H](O)C[C@]12C` [Mogroside IIe] (compound dose: 10 uM), the cell viability with MDA-MB-231 [1] was 0.984 ± 0.089. Besides, the kynurenine production with MDA-MB-231 [2] was determined as 0.934 ± 0.29.

For the compound `C[C@@]12C[C@@]3(O)O[C@@H](O1)[C@]1(COC(=O)c4ccccc4)[C@H]3C[C@@]12O[C@@H]1O[C@H](CO)[C@@H](O)[C@H](O)[C@H]1O` [Paeoniflorin] (compound dose: 10 uM), the cell viability in the assay on MDA-MB-231 [1] was 1.03 ± 0.16. In addition, in the assay with MDA-MB-231 [2], the kynurenine production was found to be 1.34 ± 0.27.

Turning to `C[C@@H]1O[C@@H](O[C@@H]2[C@H](O)[C@@H](O)[C@H](O[C@H]3CC[C@@]4(C)C(CC[C@]5(C)C4C=C[C@]46OC[C@@]7(CCC(C)(C)CC74)[C@@H](O)C[C@]65C)C3(C)C)O[C@@H]2CO[C@@H]2O[C@H](CO)[C@@H](O)[C@H](O)[C@H]2O)[C@H](O)[C@H](O)[C@H]1O` (some centres undefined) [Saikosaponin C] (compound dose: 10 uM), in the assay with MDA-MB-231 [1], the cell viability is 0.928 ± 0.063. Further, the kynurenine production in the assay on MDA-MB-231 [2] was found to be 1.13 ± 0.18.

As to `COc1ccc2c(c1O)C(Cc1ccc(O)cc1)[N+](C)(C)CC2` (centres undefined) [Oblongine] (compound dose: 10 uM), in the assay with MDA-MB-231 [1], the cell viability is 0.969 ± 0.037. Further, the kynurenine production with MDA-MB-231 [2] came to 1.03 ± 0.071.

For the compound `CC(C)c1cccc(=O)c(O)c1` [Hinokitiol] (compound dose: 10 uM), the cell viability in the assay on MDA-MB-231 [1] is 0.9746 ± 0.0011. Further, the kynurenine production with MDA-MB-231 [2] was 0.423 ± 0.025.

`COc1ccc(SC)cc1` [4-methoxythioanisole] (compound dose: 10 uM): the cell viability in the assay with MDA-MB-231 [1] was 0.965 ± 0.057. In addition, in the assay with MDA-MB-231 [2], the kynurenine production turned out to be 0.973 ± 0.12.

The values above are taken from the supplement of paper PMC13094657.
